Results published in PubChem BioAssay (Tox21).
Results filed as inconclusive are left out. Active and inactive are the calls of the source. Unless noted, calls follow the shape of the dose curve; as a rule, active = well fitted curve in the direction sought with a large enough effect in the repeat runs; inconclusive = weak or mixed curves; inactive = no such curve, though single readings can be large; an effect the other way counts as inactive or inconclusive.

Key:
[1] = qHTS assay to identify small molecule agonists of the peroxisome proliferator-activated receptor delta (PPARd) signaling pathway - cell viability counter screen (AID 743211); also: nearly all actives have a fitted effect of over 55% in size
Outline: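 Read-out: CellTiter-Glo luminescence, 30 min RT, measured in the same wells as the beta-lactamase reporter. Cells: GeneBLAzer PPAR delta UAS-bla HEK293H, 3000 cells/well, compound exposure 17 h at 37C.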

[2] = molecular target: Peroxisome proliferator-activated receptor delta (Homo sapiens) (UniProt Q03181); assay: qHTS assay to identify small molecule agonists of the peroxisome proliferator-activated receptor delta (PPARd) signaling pathway (AID 743212; calls by dose curve)
Sequence of Peroxisome proliferator-activated receptor delta (Homo sapiens) (Q03181 whole entry, looked up): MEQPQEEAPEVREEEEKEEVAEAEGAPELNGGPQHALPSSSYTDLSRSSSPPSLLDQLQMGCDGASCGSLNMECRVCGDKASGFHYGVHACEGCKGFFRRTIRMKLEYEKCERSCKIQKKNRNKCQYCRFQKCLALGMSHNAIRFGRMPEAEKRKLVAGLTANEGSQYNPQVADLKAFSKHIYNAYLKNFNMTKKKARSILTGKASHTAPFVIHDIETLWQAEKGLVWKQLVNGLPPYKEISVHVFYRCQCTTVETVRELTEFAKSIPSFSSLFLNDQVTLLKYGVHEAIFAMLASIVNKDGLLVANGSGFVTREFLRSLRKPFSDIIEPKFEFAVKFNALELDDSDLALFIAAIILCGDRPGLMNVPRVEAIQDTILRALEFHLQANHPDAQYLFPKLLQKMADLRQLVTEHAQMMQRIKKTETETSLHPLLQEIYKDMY
Outline: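 GeneBLAzer UAS-bla HEK293H cells carrying a PPARδ construct were exposed to compounds at 37 °C. Beta-lactamase activity was read by FRET fluorescence after 2 h at room temperature with LiveBLAzer B/G substrate.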

[3] = qHTS assay to identify small molecule antagonists of the peroxisome proliferator-activated receptor delta (PPARd) signaling pathway - cell viability counter screen (AID 743213); also: nearly all actives have a fitted effect of over 50% in size
Outline: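 Agonist-stimulated (L165041, 300 nM final) HEK293H PPARd UAS-bla cells are exposed to compounds for 17 h at 37 C, and ATP-based luminescence (CellTiter-Glo) from the same wells reports cytotoxicity.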

[4] = molecular target: Peroxisome proliferator-activated receptor delta (Homo sapiens) (UniProt Q03181); assay: qHTS assay to identify small molecule antagonists of the peroxisome proliferator-activated receptor delta (PPARd) signaling pathway (AID 743215; active = well fitted inhibition curve with a large enough effect in the signal ratio in the repeat runs, not every such curve was filed as active; the % refers to the signal ratio; also: series mostly up to about 62 µM)
Outline: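 PPARd UAS-bla HEK293H cells were pre-incubated 5 h at 37 C, then given test compounds in DMSO plus agonist L165041 (300 nM final). After 17 h at 37 C, beta-lactamase FRET substrate was added; fluorescence read after 2 h at room temperature.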

[5] = qHTS assay to identify small molecule agonists of the farnesoid-X-receptor (FXR) signaling pathway - cell viability counter screen (AID 743218); also: nearly all actives have a fitted effect of over 45% in size
Outline: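 FXR-UAS-bla HEK 293T cells, plated 5 h at 37 C, were exposed to compounds for 16 h at 37 C. CellTiter-Glo was then added to the same wells as the bla readout; luminescence read after 30 min at room temperature.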

[6] = qHTS assay to identify small molecule antagonists of the farnesoid-X-receptor (FXR) signaling pathway - cell viability counter screen (AID 743221; active = well fitted cell-killing curve with a large enough effect in the repeat runs, not every such curve was filed as active; also: nearly all actives have a fitted effect of over 50% in size)
Outline: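 HEK 293T FXR-bla cells, 5 h pre-incubation; compound + CDCA 50 uM final, 16 h, 37 C; beta-lactamase FRET read first, then CellTiter-Glo luminescence, 30 min RT.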

[7] = molecular target: Vitamin D3 receptor (Homo sapiens) (UniProt P11473); assay: qHTS assay to identify small molecule agonists of the vitamin D receptor (VDR) signaling pathway (AID 743222; calls by dose curve)
Sequence of Vitamin D3 receptor (Homo sapiens) (P11473 whole entry, looked up): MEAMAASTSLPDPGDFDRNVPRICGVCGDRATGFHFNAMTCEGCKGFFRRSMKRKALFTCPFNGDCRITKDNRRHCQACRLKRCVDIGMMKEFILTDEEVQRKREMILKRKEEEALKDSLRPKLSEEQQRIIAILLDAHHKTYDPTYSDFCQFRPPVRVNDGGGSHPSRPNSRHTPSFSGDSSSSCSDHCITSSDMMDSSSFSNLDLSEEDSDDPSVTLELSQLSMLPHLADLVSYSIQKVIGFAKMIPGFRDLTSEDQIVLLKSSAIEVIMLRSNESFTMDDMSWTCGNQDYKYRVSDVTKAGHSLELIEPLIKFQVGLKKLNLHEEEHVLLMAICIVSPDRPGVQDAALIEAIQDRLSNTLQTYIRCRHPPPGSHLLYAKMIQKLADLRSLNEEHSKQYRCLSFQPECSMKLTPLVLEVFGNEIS
Outline: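 VDR-bla cells were plated 4 h at 37C/5% CO2, then exposed to compounds in DMSO for 16 h. After LiveBLAzer B/G FRET substrate addition and 2 h at room temperature, beta-lactamase reporter fluorescence was read.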

[8] = molecular target: Vitamin D3 receptor (Homo sapiens) (UniProt P11473); assay: qHTS assay to identify small molecule antagonists of the vitamin D receptor (VDR) signaling pathway (AID 743223; active = well fitted inhibition curve with a large enough effect in the signal ratio in the repeat runs, not every such curve was filed as active; the % refers to the signal ratio)
Outline: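 Beta-lactamase reporter read-out: FRET substrate fluorescence after 2 h at room temperature, following 16 h exposure of VDR-bla cells to test compound plus 3 nM (final) 1alpha,25-dihydroxyvitamin D3 agonist at 37C.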

[9] = molecular target: Bile acid receptor (Homo sapiens) (UniProt Q96RI1); assay: qHTS assay to identify small molecule antagonists of the farnesoid-X-receptor (FXR) signaling pathway (AID 743217; active = well fitted inhibition curve with a large enough effect in the signal ratio in the repeat runs, not every such curve was filed as active; the % refers to the signal ratio)
Sequence of Bile acid receptor (Homo sapiens) (Q96RI1 whole entry, looked up): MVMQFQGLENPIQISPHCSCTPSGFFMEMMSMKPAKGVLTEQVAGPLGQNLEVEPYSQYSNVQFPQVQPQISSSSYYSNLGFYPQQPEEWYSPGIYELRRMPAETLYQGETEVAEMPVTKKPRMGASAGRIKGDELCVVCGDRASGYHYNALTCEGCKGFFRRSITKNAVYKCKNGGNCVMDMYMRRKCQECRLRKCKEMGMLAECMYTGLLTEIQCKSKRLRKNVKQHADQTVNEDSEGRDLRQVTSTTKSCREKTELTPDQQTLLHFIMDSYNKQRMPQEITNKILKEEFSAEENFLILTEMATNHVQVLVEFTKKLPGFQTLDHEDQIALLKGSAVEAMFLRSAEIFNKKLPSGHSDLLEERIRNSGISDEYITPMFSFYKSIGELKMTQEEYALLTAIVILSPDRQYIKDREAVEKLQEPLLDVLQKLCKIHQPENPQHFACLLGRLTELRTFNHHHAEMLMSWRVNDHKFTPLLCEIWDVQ
Outline: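 FXR-UAS-bla HEK 293T cells pre-incubated 5 h at 37 °C, then exposed to compounds with chenodeoxycholic acid (50 uM final) for 16 h at 37 °C. Beta-lactamase reporter read by LiveBLAzer B/G FRET substrate fluorescence after 2 h at room temperature.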

[10] = molecular target: Bile acid receptor (Homo sapiens) (UniProt Q96RI1); assay: qHTS assay to identify small molecule agonists of the farnesoid-X-receptor (FXR) signaling pathway (AID 743220; active = well fitted activation curve with a large enough effect in the signal ratio in the repeat runs, not every such curve was filed as active; the % refers to the signal ratio)
Outline: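 Beta-lactamase reporter under UAS control in GeneBLAzer FXR HEK 293T cells (5000/well) measured with LiveBLAzer FRET substrate after 2 h at room temperature. Compound exposure lasted 16 h at 37C.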

Measured: Potency

CCCCc1ccc2cccc(S(=O)(=O)O)c2c1
inactive: [1] | [2] | [3] | [4] | [5] | [6] | [7] | [8]

COc1cc(CCC(C)=O)ccc1O
inactive: [1] | [2] | [3] | [4] | [9] | [5] | [10] | [6] | [7] | [8]

O=C(O)c1ccccc1S
inactive: [1] | [2] | [3] | [4] | [9] | [10] | [6] | [7]

Cc1ccccc1Br
inactive: [1] | [2] | [3] | [4] | [9] | [5] | [10] | [6] | [7] | [8]

C1=C\CC/C=C\CC/C=C\CC/1
inactive: [1] | [2] | [3] | [4] | [9] | [5] | [10] | [6] | [7]

CCCC(C)CO (stereo not given)
inactive: [1] | [2] | [3] | [4] | [9] | [5] | [10] | [6]

NC(N)=NS(=O)(=O)c1ccc(N)cc1
inactive: [1] | [2] | [3] | [4] | [9] | [5] | [10] | [6]

O=[N+]([O-])c1ccc(Oc2ccc([N+](=O)[O-])cc2)cc1
inactive: [1] | [2] | [3] | [4] | [9] | [10] | [6] | [7] | [8]

COc1cc(C)cc(O)c1
inactive: [1] | [2] | [3] | [4] | [5] | [6]

Cc1ccccc1C(=O)O
inactive: [1] | [2] | [3] | [4] | [5] | [6] | [7] | [8]

C=C(C)C(=O)OCCC(C)OC(=O)C(=C)C (stereo not given)
inactive: [1] | [2] | [3] | [4] | [5] | [6] | [7] | [8]

Cn1cnc2c(=O)[nH]c(N)nc21
inactive: [1] | [2] | [3] | [4] | [5] | [6] | [7] | [8]

c1ccc(SCCSc2ccccc2)cc1
inactive: [1] | [2] | [3] | [4] | [9] | [5] | [10] | [6] | [7] | [8]

COc1cc(O)cc(O)c1
inactive: [1] | [2] | [3] | [4] | [9] | [5] | [10] | [6] | [7] | [8]

CCCCNc1ccccc1
inactive: [1] | [2] | [3] | [4] | [9] | [5] | [10] | [6] | [7] | [8]

CN(C)C(=O)Nc1ccccc1
inactive: [1] | [2] | [3] | [4] | [5] | [6] | [7] | [8]

CCCCCCCCCCCl
inactive: [1] | [2] | [3] | [4] | [9] | [5] | [10] | [6] | [7] | [8]

CC(=O)N[C@@H](CCC(N)=O)C(=O)O
inactive: [1] | [2] | [3] | [4] | [9] | [10] | [6] | [7] | [8]

CC(C)CCCCCCN
inactive: [1] | [2] | [3] | [4] | [5] | [6] | [7]

COC(=O)CCCCCCCCC(=O)OC
inactive: [1] | [2] | [3] | [4] | [5] | [10] | [6] | [7] | [8]

O=c1[nH]c2ccccc2c(=O)n1CCCl
inactive: [1] | [2] | [3] | [4] | [5] | [6] | [7] | [8]

CCC(C)(C)C1CCC(OC)CC1 (stereo not given)
inactive: [1] | [2] | [3] | [4] | [9] | [5] | [10] | [6] | [7] | [8]

C[N+](C)(C)CC[N+]1(C)Cc2c(Cl)c(Cl)c(Cl)c(Cl)c2C1
inactive: [1] | [2] | [3] | [4] | [5] | [6] | [7] | [8]

Cc1onc(-c2ccccc2)c1-c1ccc(S(N)(=O)=O)cc1
inactive: [1] | [2] | [3] | [4] | [5] | [6] | [7] | [8]

CC(C)(C)CC(C)(C)N
inactive: [1] | [2] | [3] | [4] | [5] | [6] | [7] | [8]
